Here are results for nine compounds from PubChem BioAssay.

Test [1] can be described thus: E. coli DRC41 culture turbidity changes, primary screen, E. coli filamentation inducer project, strain DRC41, OD650, 48 h (AID 1152).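 Note: E. coli MC1000 strain DRC41 lacking acrAB efflux pump and sulA.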 The conditions noted are these: E. coli DRC41 (acrAB sulA), higher = more signal, called active from +8 up or from −8 down.
Test [2] can be described thus: small-molecule binders of probe aLefty1, primary screen, biochemical, small-molecule microarray, 635/667 nm fluorescence (AID 1153).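 Note: score merges spot fluorescence with signal-to-noise ratio from the scanned slide images.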 To be noted: higher = more signal.
The nature of test [3]: PSAC antagonists in infected red cells, primary screen, cell-based, P. falciparum Indochina, OD700, 1 h (AID 1154). The conditions noted are these: P. falciparum Indochina infected RBC osmotic lysis, higher = more signal, called active from +8 up or from −8 down.
Test [4] in a line: PSAC antagonists in infected red cells, primary screen, cell-based, P. falciparum Indochina, OD700, 2 h (AID 1155).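 Note: lysis reports solute entry through the parasite surface anion channel PSAC; channel blockers reduce lysis of infected cells.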 The conditions noted are these: P. falciparum Indochina infected erythrocytes, osmotic lysis OD700; higher = more signal, called active from +8 up or from −8 down.
Test [5] is described as follows: osmotic lysis modulators in infected erythrocytes, primary screen, PSAC antagonist project, cell-based, P. falciparum Indochina, OD700, 3 h (AID 1156). To be noted: higher = more signal, called active from +8 up or from −8 down.
Test [6] is described as follows: PSAC antagonists in infected red cells, primary screen, cell-based, P. falciparum Indochina, OD700, 18 h (AID 1157). To be noted: P. falciparum Indochina infected erythrocytes, osmotic lysis OD700, 18 h; higher = more signal, called active from +8 up or from −8 down.
A short description of test [7]: modulators of S6 phosphorylation in cells, primary screen, cell-based, A549, cytoblot, luminescence, serum-stimulated (AID 1158).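 Note: serum-stimulated A549 lung adenocarcinoma cells; signal is phosphorylated S6 detected by cytoblot immunostaining with HRP secondary.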 To be noted: A549 phospho-S6 cytoblot, 5 h, higher = more signal.
The target in test [8] is NADPH oxidase 2 (Homo sapiens) (UniProt P04839). Kind of test: NOX2-dependent H2O2 signal modulators, primary screen, NOX inhibitor project, cell-based, HEK293-NOX2, PMA-stimulated, Amplex Red fluorescence (AID 1159). Note: test concentration not given here. The conditions noted are these: 45 min, higher = more signal, called active from +8 up or from −8 down.
Sequence of NADPH oxidase 2 (Homo sapiens) (P04839 whole entry, looked up): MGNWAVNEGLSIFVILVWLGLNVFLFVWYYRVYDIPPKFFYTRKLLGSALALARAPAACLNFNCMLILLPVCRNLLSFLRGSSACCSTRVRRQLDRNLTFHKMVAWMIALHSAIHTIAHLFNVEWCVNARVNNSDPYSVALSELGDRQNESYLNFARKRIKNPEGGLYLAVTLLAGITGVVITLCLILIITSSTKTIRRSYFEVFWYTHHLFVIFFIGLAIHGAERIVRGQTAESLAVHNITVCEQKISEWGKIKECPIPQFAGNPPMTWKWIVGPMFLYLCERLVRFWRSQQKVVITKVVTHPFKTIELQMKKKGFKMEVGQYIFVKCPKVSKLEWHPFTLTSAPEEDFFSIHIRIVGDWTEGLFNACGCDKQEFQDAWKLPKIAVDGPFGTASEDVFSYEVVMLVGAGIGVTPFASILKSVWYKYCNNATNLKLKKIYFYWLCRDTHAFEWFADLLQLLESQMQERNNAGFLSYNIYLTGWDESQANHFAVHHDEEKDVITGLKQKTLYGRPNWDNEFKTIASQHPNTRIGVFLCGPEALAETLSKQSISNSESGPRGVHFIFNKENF
The target of test [9] is NADPH oxidase 4 (Homo sapiens) (UniProt Q9NPH5). Kind of test: NOX4-dependent H2O2 signal modulators, primary screen, NOX inhibitor project, cell-based, HEK293-NOX4, tetracycline-induced, Amplex Red fluorescence (AID 1160). The conditions noted are these: 45 min, higher = more signal, called active from +8 up or from −8 down.
Sequence of NADPH oxidase 4 (Homo sapiens) (Q9NPH5 whole entry, looked up): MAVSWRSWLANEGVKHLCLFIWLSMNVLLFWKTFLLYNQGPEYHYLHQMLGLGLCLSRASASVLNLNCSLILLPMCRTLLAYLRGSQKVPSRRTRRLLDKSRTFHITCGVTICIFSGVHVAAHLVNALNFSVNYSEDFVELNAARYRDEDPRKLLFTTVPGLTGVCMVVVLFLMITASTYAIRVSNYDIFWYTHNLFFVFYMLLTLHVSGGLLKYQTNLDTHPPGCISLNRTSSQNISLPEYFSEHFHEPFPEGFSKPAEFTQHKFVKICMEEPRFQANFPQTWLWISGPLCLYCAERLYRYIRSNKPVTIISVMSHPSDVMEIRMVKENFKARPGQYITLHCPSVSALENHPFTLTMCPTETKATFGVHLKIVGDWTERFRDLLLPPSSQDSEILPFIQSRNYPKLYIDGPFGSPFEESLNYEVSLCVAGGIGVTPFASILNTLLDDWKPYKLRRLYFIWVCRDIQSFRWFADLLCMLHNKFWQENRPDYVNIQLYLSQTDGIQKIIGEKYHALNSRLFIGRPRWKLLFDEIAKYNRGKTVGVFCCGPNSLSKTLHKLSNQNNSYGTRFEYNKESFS
The target of test [10] is NADPH oxidase 5 (Homo sapiens) (UniProt Q96PH1). Briefly: NOX5-dependent H2O2 signal modulators, primary screen, NOX inhibitor project, cell-based, HEK293-NOX5, Amplex Red fluorescence (AID 1161). The conditions noted are these: HEK293-NOX5, ionomycin, 45 min, higher = more signal.
Sequence of NADPH oxidase 5 (Homo sapiens) (Q96PH1 whole entry, looked up): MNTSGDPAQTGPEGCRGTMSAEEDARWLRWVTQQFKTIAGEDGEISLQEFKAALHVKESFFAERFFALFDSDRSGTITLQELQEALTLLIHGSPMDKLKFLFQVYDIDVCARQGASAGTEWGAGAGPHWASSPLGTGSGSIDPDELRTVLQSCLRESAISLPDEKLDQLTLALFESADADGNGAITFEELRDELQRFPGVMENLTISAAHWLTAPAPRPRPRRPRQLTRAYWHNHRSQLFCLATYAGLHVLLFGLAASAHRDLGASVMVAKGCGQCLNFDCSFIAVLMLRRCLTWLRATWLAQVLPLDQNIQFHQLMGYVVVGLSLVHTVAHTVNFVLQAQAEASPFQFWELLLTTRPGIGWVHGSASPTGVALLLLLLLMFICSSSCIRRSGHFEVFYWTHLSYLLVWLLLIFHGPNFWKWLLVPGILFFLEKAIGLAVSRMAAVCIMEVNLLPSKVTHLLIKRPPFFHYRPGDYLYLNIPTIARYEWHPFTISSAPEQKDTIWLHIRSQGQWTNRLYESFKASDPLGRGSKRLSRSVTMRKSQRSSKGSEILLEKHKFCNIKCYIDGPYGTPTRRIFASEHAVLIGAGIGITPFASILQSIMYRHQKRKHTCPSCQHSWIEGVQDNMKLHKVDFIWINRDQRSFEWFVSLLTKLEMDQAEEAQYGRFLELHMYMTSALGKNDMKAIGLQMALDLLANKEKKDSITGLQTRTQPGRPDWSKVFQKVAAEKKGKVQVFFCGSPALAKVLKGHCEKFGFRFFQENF
Test [11] can be described thus: A549 cell viability effects, profiling panel, calcein-AM fluorescence, 48 h, basal (AID 1162). Note: test concentration not given here. To be noted: higher = more signal.
A short description of test [12]: adipocyte viability effects, profiling panel, cell-based, 3T3-L1 adipocytes, calcein-AM fluorescence, 48 h, basal (AID 1163). Note: test concentration not given here. To be noted: 3T3-L1 adipocytes viability, higher = more signal.
The nature of test [13]: HepG2 cell viability effects, profiling panel, calcein-AM fluorescence, 48 h, basal (AID 1164). Note: test concentration not given here. To be noted: higher = more signal.
Test [14] can be described thus: MM1S cell viability effects, profiling panel, calcein-AM fluorescence, 48 h, basal (AID 1165).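 Note: viability of MM1S multiple myeloma cells under basal unstimulated conditions; test concentration not given here.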 The conditions noted are these: higher = more signal.
A short description of test [15]: basal RPMI8226 viability, no added stimulus, profiling panel, cell-based, calcein-AM fluorescence, 48 h, PK04 Diversity Set (AID 1166).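 Note: cells grown under basal conditions without added stimulus; test concentration not given here.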 To be noted: RPMI8226 myeloma viability, higher = more signal.
A short description of test [16]: basal HepG2 mitochondrial membrane potential changes, profiling panel, cell-based, JC-1 fluorescence, 24 h, 100 nL compound (AID 1167). Note: test concentration not given here. To be noted: higher = more signal.
The nature of test [17]: basal 3T3-L1 adipocyte mitochondrial potential changes, profiling panel, cell-based, JC-1 fluorescence, 3T3-L1 adipocytes, 24 h, 100 nL compound (AID 1168). Note: test concentration not given here. The conditions noted are these: JC-1 mitochondrial fluorescence, higher = more signal, called active from +8 up or from −8 down.
Test [18] is described as follows: basal RPMI8226 mitochondrial membrane potential changes, profiling panel, cell-based, JC-1 fluorescence, 24 h, 100 nL compound (AID 1169). Note: test concentration not given here. To be noted: RPMI8226 myeloma, JC-1 mitochondrial potential fluorescence, higher = more signal.
Test [19] is described as follows: basal MM1S mitochondrial membrane potential changes, profiling panel, cell-based, JC-1 fluorescence, 24 h, 100 nL compound (AID 1170). Note: test concentration not given here. To be noted: higher = more signal.
Test [20] can be described thus: A549 lung cancer cell viability effects, profiling panel, resazurin fluorescence, 24 h, PK04 Diversity Set (AID 1171). Note: test concentration not given here. To be noted: higher = more signal, called active from +8 up or from −8 down. (Resazurin is reduced to fluorescent resorufin, in cell work by metabolically active cells.)

The structures appear in SMILES notation. The source made the active and inactive calls.

`COc1ccccc1CN1C(=O)c2ccccc2[C@@H](C(=O)NCCN2CCOCC2)[C@@H]1c1ccc(CO)cc1`: the z-score in [1] is -0.0157 (inactive); in test [3], 2.67 (inactive); in test [4], 0.0298 (inactive); in test [5], 1.56 (inactive); in [6] it was 0.695 (inactive); in test [7] it was 0.513. The z-score in [8] is 1.26 (inactive); in test [9] it was -0.65 (inactive); in test [10] it was -2.47; in test [11] it was 0.61; in test [12], 0.0251; in test [13] it was 0.556. Further, the z-score is -0.231 in test [14]; -0.55 in test [15]; 2.15 in test [16]; 0.364 (inactive) in [17]; 0.711 in test [18]; -0.691 in test [19]. Further, the z-score in [20] was 1.33 (inactive). The composite z-score in test [2] was -0.211.

On to `CCCCC=C[C@@H](NC(=O)c1ccc(C(=O)OC)cc1)c1ccccc1`, for which the z-score in [1] is -1.63 (inactive); in [3], 2.85 (inactive); in test [4] it was 0.589 (inactive); in [5], 0.63 (inactive); in test [6] it was 0.569 (inactive); in test [7], 0.12. Further, the z-score in [8] is -1.88 (inactive); in [9], -3.48 (inactive); in test [10], 0.0463; in [11], -1.19; in test [12], -0.87; in test [13], -0.721. In addition, the z-score in test [14] was -2.31; in [15] it was -2.6; in test [16], -1.33; in test [17] it was -0.346 (inactive); in test [18], -0.862; in [19], -1.38. In [20], the z-score is 3.37 (inactive). Moreover, the composite z-score in test [2] was 0.317.

Regarding `CCOc1cc(C(O)C2C=CC3C(=O)N(c4ccccc4)C(=O)C3N2Nc2ccc([N+](=O)[O-])cc2)ccc1O` (stereo not given), the z-score in test [1] was -1.48 (inactive); in test [3], 14.3 (active); in test [4] it was 1.52 (inactive); in test [5], 0.839 (inactive); in [6], 0.557 (inactive); in test [7], -0.77. For the same compound, the z-score in [8] is -3.36 (inactive); in [9], -4.89 (inactive); in [10] it was -4.11; in test [11], -0.499; in test [12] it was -0.742; in [13], -0.527. Besides, the z-score in test [14] is 0.162; in test [15], -0.223; in test [16], -2.36; in test [17], -2.03 (inactive); in test [18], -0.459; in [19], -0.908. In addition, in test [20], the z-score is -0.373 (inactive). This compound yielded a composite z-score in [2] of -0.0011.

For `Cc1c(NC(=O)CC#N)c(=O)n(-c2ccccc2)n1C`, the z-score in [1] is 1.47 (inactive); in test [3], -0.794 (inactive); in test [4], -1.31 (inactive); in test [5] it was -0.202 (inactive); in test [6], -1.31 (inactive); in test [7], 2.17. Also, the z-score in test [8] was -0.463 (inactive); in test [9] it was -0.0592 (inactive); in [10], 0.66; in [11], 1.62; in test [12] it was 0.317; in [13] it was 0.954. Moreover, the z-score in [14] is 0.0823; in test [15], 0.106; in test [16], 1.42; in [17], 0.166 (inactive); in [18] it was -0.128; in test [19] it was -0.63. Further, in test [20], the z-score is 0.234 (inactive). The compound further gave a composite z-score in [2] of -0.193.

As to `CC(C)(C)OC(=O)CC[C@@]1(C(=O)NCCN2CCOCC2)N=C(c2ccc(OCCCO)cc2)O[C@@H]1c1ccccc1`, the z-score in test [1] was 1.18 (inactive); in test [3], 14.8 (active); in test [4], 1.8 (inactive); in test [5] it was 0.267 (inactive); in test [6], 0.813 (inactive); in test [7], 0.413. Also, the z-score was 0.63 (inactive) in test [8]; 1.03 (inactive) in test [9]; 1.8 in test [10]; 0.694 in [11]; 0.571 in test [12]; 0.564 in test [13]. Further, the z-score in [14] is 0.586; in test [15], 1.26; in test [16] it was -0.0256; in test [17], 0.66 (inactive); in test [18], -0.707; in [19] it was -0.514. Also, in test [20], the z-score was -0.24 (inactive). The compound also gave a composite z-score in test [2] of 0.296.

For `CCC[C@@H]1C=C(C(=O)O)[C@H](c2ccc(C)cc2)N1S(=O)(=O)c1ccc(C)cc1`, the z-score in test [1] was -0.75 (inactive); in test [3] it was 0.0822 (inactive); in [4], 0.932 (inactive); in [5], -0.246 (inactive); in test [6] it was 1.03 (inactive); in test [7], -0.476. Also, the z-score in test [8] was 0.769 (inactive); in test [9], -0.741 (inactive); in [10], 0.101; in [11] it was -0.85; in [12], 0.216; in test [13], -0.522. Further, the z-score in test [14] was -0.0213; in test [15] it was 0.101; in test [16], -0.584; in test [17] it was -0.119 (inactive); in test [18], -0.131; in test [19] it was -0.166. In addition, the z-score in test [20] is -0.112 (inactive). Moreover, the composite z-score in test [2] is 0.114.

On to `NC(=O)NCC#Cc1ccc2c(c1)[C@]1(C(=O)N2)[C@H](C(=O)N2CCCCCCC2)[C@H]2C(=O)O[C@H](c3ccccc3)[C@H](c3ccccc3)N2[C@@H]1c1ccc(OCCO)cc1`, for which the z-score in [1] was -0.518 (inactive); in test [3] it was 2.66 (inactive); in test [4], 0.66 (inactive); in test [5] it was 0.391 (inactive); in test [6] it was 0.286 (inactive); in test [7], -0.378. Besides, the z-score in [8] was 1.35 (inactive); in test [9], -1.11 (inactive); in test [10], -0.67; in test [11] it was -0.0962; in [12] it was -0.15; in [13], -1.09. Further, the z-score was -0.682 in test [14]; -0.365 in test [15]; -1.79 in [16]; -2.9 (inactive) in test [17]; -0.165 in test [18]; -0.781 in test [19]. Further, the z-score in test [20] is -0.316 (inactive). In [2], the composite z-score was found to be 1.4.

Regarding `CCCCCCc1nc(CCCc2cc3c(c(CCCCCC)n2)[Si](C(C)C)(C(C)C)OC3)cc2c1[Si](C(C)C)(C(C)C)OC2`, the z-score in [1] is -0.613 (inactive); in [3] it was 0.611 (inactive); in test [4] it was -1.07 (inactive); in test [5], 0.695 (inactive); in test [6], -1.72 (inactive); in test [7], 0.62. For the same compound, the z-score in test [8] was -3.69 (inactive); in [9], -1.13 (inactive); in [10] it was -3.41; in test [11] it was -2.42; in test [12] it was 1.78; in [13], -1.47. Besides, the z-score in [14] is -3.28; in test [15], -4.35; in [16], 0.535; in test [17], 0.705 (inactive); in test [18], -1.1; in test [19], -0.553. For the same compound, the z-score in [20] is 1.75 (inactive). In test [2], this compound gave a composite z-score of 0.13.

Take `COC(=O)C1=CC(CCCO)=CC(C2CC2)N(Cc2sc3ccccc3c2Cl)C=C1C(=O)OC` (stereo not given): the z-score in test [1] is -0.899 (inactive); in test [3] it was 10.6 (active); in test [4], 2.09 (inactive); in [5], 0.901 (inactive); in test [6], 1.23 (inactive); in [7], -0.18. Moreover, the z-score in test [8] was -0.986 (inactive); in test [9] it was -1.76 (inactive); in [10] it was 0.19; in test [11] it was -0.637; in [12], 0.326; in test [13], -0.514. The z-score was -2.99 in [14]; -4.06 in test [15]; 0.00468 in [16]; 0.235 (inactive) in [17]; -0.915 in test [18]; 0.00801 in test [19]. For the same compound, the z-score in test [20] is 0.0509 (inactive). For the same compound, in [2], the composite z-score came out at 0.335.
